Screening results as filed in PubChem BioAssay.
Most compounds without a hit are left out; they make up all but 4% or so of the library.
D1 ag = Allosteric Agonists of the Human D1 Dopamine Receptor: qHTS; D(1A) dopamine receptor (Homo sapiens), P21728; HEK293 T-REx D1 cells, calcium flux, agonist mode; activation, % at 2 µM; hit rate 1% among 360,000; also: 0% is about no effect
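Tetracycline-induced HEK293 TREx D1 cells, force-coupled to calcium signalling, were dye-loaded with a no-wash calcium kit. Compound was pin-added after a 10 s baseline. Fluorescence was read kinetically at 1 cycle/s for 180 s, with calcium rises flagged as agonism.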
Glioma ERSR ind = qHTS for Inducers of the Endoplasmic Reticulum Stress Response (ERSR) in Human Glioma: qHTS. U87-MG GRP78 promoter luciferase reporter, 16 h. Potency, µM, for the others: at the highest dose activation, most hits filed as activators. hit rate 0.02% among 420,000; active = well fitted activation curve with a large enough effect; inconclusive = small, poorly fitted or top-dose-only effect; inactive = no such curve, though single readings can be large or run the other way; also: potency is read from the fitted curve at half-maximal effect; series mostly up to about 76 µM; % of control where 0% means no effect; nearly all actives have a fitted effect of over 35% in size
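Stably transfected U87-MG glioma cells carrying a GRP78-based luciferase sensor; 16 h compound incubation. Luminescence end-point read 10 min after Bright-Glo addition at room temperature.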
TRHR PAM = qHTS for Small Molecule Agonists and Allosteric Enhancers of Human TRH Receptor: Primary Screen for Enhancers | Thyrotropin-releasing hormone receptor (Homo sapiens), P34981 | TRHR cells, fluo-8 calcium fluorescence, EC20 TRH enhancement | enhancement, % at 2 µM | hit rate 0.66% among 360,000; in the data active = enhancement above about 30%; also: 0% is about no effect
Target sequence (P34981 whole entry, looked up): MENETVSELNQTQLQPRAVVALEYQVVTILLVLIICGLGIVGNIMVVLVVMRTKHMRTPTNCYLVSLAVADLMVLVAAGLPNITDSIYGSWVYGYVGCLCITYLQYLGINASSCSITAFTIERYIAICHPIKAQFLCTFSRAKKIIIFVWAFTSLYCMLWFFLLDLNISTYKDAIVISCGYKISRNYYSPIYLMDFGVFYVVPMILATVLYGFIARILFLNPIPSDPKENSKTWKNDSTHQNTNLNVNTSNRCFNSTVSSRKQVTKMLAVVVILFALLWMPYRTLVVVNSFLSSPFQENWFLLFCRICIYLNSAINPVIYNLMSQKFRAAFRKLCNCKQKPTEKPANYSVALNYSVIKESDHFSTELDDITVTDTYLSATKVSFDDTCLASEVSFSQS
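TRHR-expressing cells loaded with fluo-8 calcium dye were read kinetically (ex 480/em 530) during compound addition, then stimulated with an EC20 of TRH (10 nM final). Enhancement of the Gq-mediated intracellular calcium response was scored.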
D1 antagonist = Antagonist of Human D 1 Dopamine Receptor: qHTS. hit rate 3.2% among 360,000. activity change, negative = inhibition, % at 10 µM. HEK293 TREx D1 cells, calcium flux, dopamine EC80; hits give low values. D(1A) dopamine receptor (Homo sapiens), P21728; in the data active = activity change below about -30%; also: % is scaled to controls: 0 for no effect and ±100 for the full control effect
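Cells carrying a force-coupled, tetracycline-inducible human D1 receptor report calcium flux. Each well gets a 10 s baseline, compound with 180 s monitoring, then an EC80 dopamine stimulus with a second 180 s kinetic read.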
D1 PAM = Potentiators of Human D1 Dopamine Receptor: qHTS; AID 504651, 2011; hit rate 0.036% among 360,000; potentiation, % at 10 µM; HEK293 TREx D1 cells, calcium flux, dopamine EC20 potentiation; in the data active = potentiation above about 30%; also: 0% is about no effect
TRHR ag = qHTS for Small Molecule Agonists and Allosteric Enhancers of Human TRH Receptor: Primary Screen for Agonists | hit rate 0.18% among 360,000 | TRHR cells, calcium flux fluo-8, FDSS agonist mode | activation, % at 2 µM; also: 0% is about no effect
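Steps: seed TRHR cells overnight; add fluo-8 no-wash Ca dye, RT 30 min–1.5 h; record 10 s baseline; pin-transfer compounds; monitor fluorescence 1 cycle/s for the agonist window. Calcium increases flag candidate agonists.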
Numbers without * were called inactive; ? = inconclusive; . = not tested or not shown. Rule as the data show it, unless noted: active = activation above about 30%; inactive = the rest.

SMILES	D1 ag	Glioma ERSR ind	TRHR PAM	D1 antagonist	D1 PAM	TRHR ag
C[C@@H]1O[C@@H](O[C@H]2CC[C@@H](O[C@H]3[C@H](O)C[C@H](c4ccc5c(c4O)C(=O)C4=C(C5=O)[C@@]5(O)C(=O)C[C@](C)(O[C@H]6CC[C@H](O[C@H]7C=CC(=O)[C@H](C)O7)[C@H](C)O6)C[C@@]5(O)C=C4)O[C@@H]3C)O[C@H]2C)C=CC1=O	.	-12%	.	.	.	.
COc1ccc(CNCCc2ccc3c(c2)OCO3)cc1Br	78*	-9%	-2	-18	-4	0
Cc1sc2ccccc2c1CC1=NCCN1	5	-5%	2	-47*	-9	1
C[C@H](NC(C)(C)C)C(=O)c1cccc(Cl)c1	.	-3%	.	.	.	.
COC(=O)C1=C(c2cccc(C#N)c2)C[C@@H]2CC[C@H]1N2C(=O)NC1Cc2ccccc2C1	1	0%	-5	-41*	-5	0
Fc1ccc(CCNCc2cccc(Cl)c2)cc1	42*	-3%	-5	-8	-12	3
CC1CCCN(c2ccc(C(=O)N3CCC4(CC3)OCCO4)cc2[N+](=O)[O-])C1 (stereo not given)	2	-2%	5	-9	-8	0
Cc1[nH]c2ccc(OC(F)(F)F)cc2c1CCNCc1ccc(Cl)cc1	41*	-15%	-3	-10	0	3
CC(C)(C)P(=O)(N1CCOCC1)N1CCOCC1	3	-3%	-8	-4	0	1
C=C1Nc2ccccc2C(=O)N1c1ccccc1C	.	-2%	.	.	.	.
CCC(N)CCc1c[nH]c2ccccc12 (stereo not given)	.	-2%	.	.	.	.
Cc1ccc(Cn2nnnc2CN2CCC(n3nnc4cc(C)ccc43)CC2)cc1	0	0%	-1	-28	-4	-1
COc1cccc(CNCCc2ccc(F)cc2)c1	10	-2%	0	-2	-6	4
COC(=O)C(Cc1ccc(N(CCCl)CCCl)cc1)N=Cc1ccccc1O (stereo not given)	7	-8%	-7	-40*	-12	0
CC(C)C1C(=O)N2CCCC2[C@]2(O)O[C@@](NC(=O)[C@@H]3C=C4c5cccc6[nH]cc(c56)C[C@H]4N(C)C3)(C(C)C)C(=O)N12 (stereo not given in full)	.	-4%	.	.	.	.
CN1CCN(c2ccc([N+](=O)[O-])c(NCc3ccco3)c2)CC1	0	-2%	4	-31*	-6	0
Cc1ccc2c(c1)[C@]13CCCC[C@@H]1[C@@H](C2)N(C)CC3	.	-3%	.	.	.	.
CC(=O)OC1CC2C(C)(C)C(O)C=C[C@@]2(C)C2CC[C@]3(C)C(=CC(=O)OC3c3ccoc3)[C@]12C (stereo not given in full)	.	-4%	.	.	.	.
CC(C)[C@H]1C(=O)N2CCC[C@H]2[C@]2(O)O[C@](NC(=O)[C@@H]3C=C4c5cccc6[nH]cc(c56)C[C@H]4N(C)C3)(C(C)C)C(=O)N12	4	-3%	2	-34*	-5	6
COc1ccc(C)cc1NC(=O)c1cccn(Cc2cccc([N+](=O)[O-])c2)c1=O	0	-1%	4	.	5	1
COC(=O)C1=C(c2ccccc2)C[C@@H]2CC[C@H]1N2C(=O)NCc1ccc(C(F)(F)F)cc1	.	2%	.	.	.	.
CCCN1CCc2cc(O)cc3c2C1Cc1ccc(O)c(O)c1-3 (stereo not given)	.	0%	.	.	.	.
C=CCN1C(=O)/C(=C/c2ccc(N3CCOCC3)o2)C(=O)NC1=S	119*	0%	-4	-1	-2	-1
O=C1NC(=S)N(Cc2ccco2)C(=O)/C1=C\c1cccs1	5	.	51*	8	1	2
Cc1nc2cc(C(F)(F)F)ccc2n1C1CCN(Cc2nnnn2CCc2ccccc2)CC1	1	-6%	1	-15	2	1
SMILES	D1 ag	Glioma ERSR ind	TRHR PAM	D1 antagonist	D1 PAM	TRHR ag
COc1ccc(C=C2C(=O)N(C)C(=O)N(C)C2=O)cc1COc1ccc(NC(C)=O)cc1	4	-4%	-7	-21	-8	0
O=C1CCCC2C3CC(CN12)C1CCCCN1C3 (stereo not given)	.	-1%	.	.	.	.
O=P(Nc1cccc(F)c1)(Oc1ccccc1F)Oc1ccccc1F	2	-10%	9	-37*	-6	1
Cc1ccc(Cn2nnnc2CN2CCC(n3nnc4cc(C(F)(F)F)ccc43)CC2)cc1	1	-4%	-3	-39*	-3	1
CN[C@@H]1C[C@@H](c2ccc(Cl)c(Cl)c2)c2ccccc21	28	-15%	-1	-51*	-2	5
CC[C@@H]1/C=C/C=C/C[C@H](C)[C@@H](O)[C@](C)(O)C(=O)[C@H](C)[C@@H](O)[C@H](C)C(=O)[C@H](C)[C@@H](O)[C@H](C)/C=C/C(=O)O[C@H]2[C@@H](C)[C@@H](CC1)O[C@@]1(CC[C@@H](C)[C@@H](C[C@H](C)O)O1)[C@@H]2C	.	0%	.	.	.	.
CC(=O)c1cn(Cc2ccccc2C#N)c2ccccc12	15	0%	-4	-34*	-5	-2
COc1ccc(CC(C)NCCC(c2ccccc2)c2ccccc2)cc1 (stereo not given)	43*	-2%	8	-3	-2	1
Cc1cc(C)cc(N2C(=O)/C(=C\c3ccc(N4CCN(C)CC4)o3)C(=O)NC2=S)c1	44*	3%	1	-4	-4	28
O=C(Oc1ccc([N+](=O)[O-])cc1)N1CCN(/[N+]([O-])=N/Oc2ccc([N+](=O)[O-])cc2[N+](=O)[O-])CC1	.	-12%	.	.	.	.
C[C@H](NC(=O)[C@@H](N)Cc1ccc(O)cc1)C(=O)N[C@@H](Cc1ccccc1)C(=O)NCC(=O)N[C@@H](Cc1ccc(O)cc1)C(=O)N1CCC[C@H]1C(=O)N[C@@H](CO)C(N)=O	.	-4%	.	.	.	.
Cc1cccc(N2CCN(CCc3ccccc3)CC2)c1C	39*	-4%	2	-51*	-11	-2
O=C1NC(=O)C(=Cc2ccc(N3CCOCC3)o2)C(=O)N1	8	0%	1	9	-3	7
NC(=O)CI	.	-1%	.	.	.	.
C[C@H]1CC[C@@H]2[C@@H](C)[C@H]3[C@H](C[C@H]4[C@@H]5CC=C6CC(O[C@@H]7O[C@H](CO)[C@H](O)[C@H](O[C@@H]8O[C@H](CO)[C@@H](O)[C@H](O)[C@H]8O)[C@H]7O[C@H]7O[C@@H](C)[C@H](O)[C@@H](O)[C@H]7O)CC[C@]6(C)[C@H]5CC[C@]34C)N2C1 (stereo not given in full)	.	-12%	.	.	.	.
COC(=O)C1=C(c2ccccc2OCc2ccccc2)C[C@@H]2CC[C@H]1N2C(=O)NCCOc1ccc(OC)cc1	2	-3%	-4	-38*	-5	1
CCCCc1ccc2[nH]cc(CCN)c2c1	90*	-4%	16	5	2	9
CCCCNC(C)Cc1ccccc1 (stereo not given)	.	-1%	.	.	.	.
CC1=NCCc2c1[nH]c1cc(O)ccc21	405*	-3%	7	-2	8	-1
